IL-1B inflam inh: inhibitors of inflammasome signaling (IL-1 beta secretion) | activity change, % at 57.5 µM | THP-1 LPS/ATP IL-1B secretion, AlphaLISA, 16 h; active compounds read low | actives 4.7% (n = 360,000) | AID 743279; in the data active = activity change below about -50%; inconclusive = mostly about -30% to -49%
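THP-1 cells pretreated 1 hr with compounds (up to 57.5 uM final), then stimulated with LPS (250 ng/mL final) plus ATP (1.25 mM final); secreted IL-1B measured by AlphaLISA after 16 hr, decreased signal indicating inhibition.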
DT40 TDP1 CPT: DT40-hTDP1 cell growth loss with CPT | chicken DT40 Tdp1-/-;hTDP1 cells + 20 nM CPT, ATP luminescence, 48 h | Potency, µM (top dose mostly 46.2 µM), without a hit: at the highest dose activity change, negative = growth inhibition, most hits filed as inhibitors | actives 12% (n = 420,000); also: potency is read from the fitted curve at half-maximal effect; nearly all actives have a fitted effect of over 55% in size
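Chicken DT40 Tdp1-/- cells complemented with human TDP1, 400 cells/well, exposed to compounds plus 20 nM camptothecin for at least 48 h at 37 C; viability read as ATP content by CellTiter-Glo luminescence.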
HT1080 IDH1KD tx: HT-1080 IDH1 knockdown cell toxicity (counter line); HT-1080 IDH1 knockdown viability, ATP luminescence, 48 h; Potency, µM (highest dose often 46.1 µM), without a hit: at the top dose activity, negative = toxicity, usual class: cytotoxic; actives 2% (n = 360,000); AID 686971;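 also: potency is read from the fitted curve at half-maximal effect; 0% = DMSO wells and -100% = cell-free medium wells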
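IDH1KD HT-1080 cells, 750/well, RPMI + 5% FBS; compound pinned after 2 h settling; 48 h, 37 °C; CellTiter-Glo luminescence; % activity normalised to DMSO and no-cell wells; curves fitted, classed by r2 and efficacy.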
DT40 TDP1 no CPT: qHTS for Inhibitors of human tyrosyl-DNA phosphodiesterase 1 (TDP1): qHTS in cells in absence of CPT; DT40 Tdp1-/- hTDP1 cells, no CPT, ATP luminescence, 48 h; Potency, µM (series often up to 46.2 µM), without a hit: at the highest dose activity change, negative = growth inhibition, hits mostly inhibitors; actives 15% (n = 420,000); AID 686978, 2013; also: potency is read from the fitted curve at half-maximal effect; nearly all actives have a fitted effect of over 55% in size
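Compound effects on proliferation are scored in DT40 Tdp1-/-;hTDP1 cells in the absence of CPT. ATP levels (CellTiter-Glo luminescence) are recorded after a ≥48 hr, 37 °C incubation.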
HT1080-NT tox: kills 2HG-producing HT-1080-NT fibrosarcoma cells | HT-1080-NT fibrosarcoma viability, CellTiter-Glo ATP luminescence, 48 h | Potency, µM (highest dose often 46.1 µM), without a hit: at the top dose activity, negative = less viability, hits mostly cytotoxic | actives 1.6% (n = 360,000);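 also: NT is the 2HG producing partner of a matched IDH1 knockdown line; potency is read from the fitted curve at half-maximal effect; 0% = DMSO-treated cells and -100% = media-only wells without cells; nearly all actives have a fitted effect of over 55% in size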
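Fibrosarcoma NT cells, 750 per well in 5% FBS RPMI, were exposed to compound for 48 hours. Viability: CellTiter-Glo luminescence.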
uPA generation: cell surface uPA generation inhibition; cell surface uPA generation assay, qHTS; Potency, µM (top dose mostly 38.3 µM), inactives show at the top dose activity change, negative = inhibition, most hits filed as inhibitors; actives 0.31% (n = 330,000); active = well fitted inhibition curve with a large enough effect; inconclusive = small, poorly fitted or top-dose-only effect; inactive = no such curve, though single readings can be large or run the other way; tested in mouse RAW 264.7 cells; also: potency is read from the fitted curve at half-maximal effect; nearly all actives have a fitted effect of over 55% in size
* = called active by the depositor; ? = inconclusive; · = no result given; ! = a repeat was not active; [ ] = remark or other dose. In the library only some 19% were active in any assay of this set; here they are far more common. Unless noted, calls follow the shape of the dose curve; as a rule, active = well fitted curve in the direction sought with a large enough effect; inconclusive = small, poorly fitted or top-dose-only effect, or another doubt; inactive = no such curve, though single readings can be large; an effect the other way counts as inactive or inconclusive. Unless noted, % is scaled to controls: 0 for no effect and ±100 for the full control effect.

SMILES	IL-1B inflam inh	DT40 TDP1 CPT	HT1080 IDH1KD tx	DT40 TDP1 no CPT	HT1080-NT tox	uPA generation
Cc1ccc(-c2nc3ccc(Cl)cn3c2Nc2ccccc2C)s1	·	21µM*	·	16µM*	·	·
Cc1ccc2c(Cl)cc(Cl)c(O)c2n1	-94*	2.9µM*!	8.2µM*	3.3µM*!	-24%	0%
O=C(Cn1c(=O)oc2cc(S(=O)(=O)N3CCCCCC3)ccc21)NCc1ccccc1Cl	·	9.2µM*	·	7.3µM*	·	·
CN1C(=O)CN=C(c2ccccc2)c2cc([N+](=O)[O-])ccc21	·	?	·	17µM*	·	·
COc1ccc(NC(=O)N2CCC3(CC2)OCCO3)cc1	2	?	0%	-1%	5%	1%
CCCCCCn1c(O)c(C=Nc2ccccc2N2CCOCC2)c(=O)[nH]c1=S	0	?	4%	15µM*	3%	11%
C=C1C[C@@H]2[C@H](CC[C@]3(C)C(=O)CC[C@@H]23)[C@@]2(C)C=CC(=O)C=C12	·	16µM*	·	8.4µM*	·	·
Cc1ccc(OCC(=O)N2CCN(CCc3ccncc3)CC2)cc1C	·	-20%	·	-21%	·	·
N=Cc1c(O)n(-c2ccc(C34CC5CC(CC(C5)C3)C4)cc2)c(=O)[nH]c1=O	5	14%	-22%	5%	-23%	-1%
COc1ccc(S(=O)(=O)Nc2cc(C(=O)NC3CCCCCC3)ccc2N2CCOCC2)cc1	-18	?	?	?	?	-17%
CCCCC/C=C\C/C=C\C/C=C\C/C=C\CCCC(=O)Nc1ccc(O)cc1	·	27µM*	·	21µM*	·	·
Cc1cc(C)cc(NC(=O)CSc2oc(-c3cccs3)nc2S(=O)(=O)c2ccc(Br)cc2)c1	·	5.8µM*	·	6.5µM*	·	·
CCCn1c(C)cc(C=O)c1C	0	7%	4%	26%	0%	-1%
Cc1c(P(=S)(c2ccccc2)c2ccccc2)[n+]2ccccc2n1C	-1	5.8µM*	-20%	4.1µM*	-22%	1%
Cc1ccccc1-n1c(/C=C/c2ccc(N(C)C)cc2)nc2ccccc2c1=O	·	16µM*	·	13µM*	·	·
CCOC(=O)c1c(NS(=O)(=O)c2ccccc2)n(CCCOC)c2nc3ccccc3nc12	-96*	?	?	?	?	-1%
CN(C(=O)Cc1ccc(Cl)c(Cl)c1)[C@H](CN1CCCC1)c1cccc(N=C=S)c1	·	12µM*	·	13µM*	·	·
CCN1C[C@]2(COC)CC[C@H](OC)[C@@]34C5C[C@H]6C(=O)C5[C@](O)(C[C@H]6OC)[C@@](O)(C(OC)C23)[C@@H]14 (stereo not given in full)	6	6%	-2%	-4%	-4%	4%
Nc1ncnc2c1ncn2[C@@H]1O[C@@H]2COP(O)(=S)O[C@H]2[C@H]1O (stereo not given in full)	·	6%	·	-5%	·	·
c1ccc(OCc2ccc(CCCN3CCOCC3)cc2)cc1	4	?	-15%	21µM*	-7%	6%
C/C=C(/C)C(=O)O[C@H]1C(C)=C2[C@H]([C@@H]1OC(=O)CCCCCCC)[C@@](C)(OC(C)=O)C[C@H](OC(=O)CCC)[C@@]1(O)[C@H]2OC(=O)[C@@]1(C)O	·	?	·	-8%[21.1 µM]	·	·
CCOc1cc2c(cc1OCC)-n1cccc1C(c1ccc(C(C)C)cc1)NC2 (stereo not given)	-94*	8.2µM*	21µM*	7.3µM*	16µM*	-6%
NC(N)=Nc1ccc2[nH]c3c(c2c1)C[C@]1(O)[C@@H]2Cc4ccc(O)c5c4[C@]1(CCN2CC1CC1)[C@@H]3O5	·	-24%	·	?	·	·
COC(=O)C(NC(C)=O)(Nc1nc2c(C)cc(C)cc2s1)C(F)(F)F (stereo not given)	-9	?	13µM*	16µM*	16µM*	-11%
C1=C(CCNCc2ccccc2)CCCC1	-3	-22%	-2%	-11%	3%	·
SMILES	IL-1B inflam inh	DT40 TDP1 CPT	HT1080 IDH1KD tx	DT40 TDP1 no CPT	HT1080-NT tox	uPA generation
CC(=O)c1ccc2c(c1)C1C(Cl)C(Sc3ccccc3[N+](=O)[O-])CC1C(c1ccccc1)N2 (stereo not given)	1	12µM*	-21%	15µM*	-24%	1%
CC(=O)OC1C2CCCC1C(N1CCCC1)CC2 (stereo not given)	18	21%	11%	5%	17%	7%
CN1CC[C@@]2(CCCN(C(=O)c3csnn3)C2)C1	·	2%	·	-14%	·	·
CN1C(=O)/C(=C\c2ccc(N3CCCCCC3)cc2)C(=O)NC1=S	-7	?	8%	?	15%	-8%
Cn1cc(C(=O)Cc2ccccc2)c2ccccc21	-15	16µM*	0%	?	0%	0%
CC1CC(C)CN(S(=O)(=O)c2ccc3c(c2)oc(=O)n3CC(=O)N(C)Cc2ccccc2)C1 (stereo not given)	18	?	0%	?	0%	-9%
CCOC(=O)c1c(N)n(CCCOC(=O)c2ccco2)c2nc3ccccc3nc12	135	12µM*	18µM*	13µM*	23µM*	-11%
COc1ccccc1OC(=O)Oc1ccccc1OC	-1	-8%	13%	?	6%	-12%
COc1cccc2c1O[C@H]1C(=O)CC[C@H]3CN(C)CCC231 (stereo not given in full)	·	·	·	·	·	0%
CCN(CC)Cc1nccn1-c1ccc([N+](=O)[O-])cc1C(=O)c1ccccc1Cl	·	-83%	·	6µM*	·	·
Cc1cccc(NC(=O)Oc2ccc(Cl)c3cccnc23)c1	19	12µM*	-9%	5.2µM*	-5%	·
O=C(NC(=C(Cl)Cl)P(=O)(c1ccccc1)c1ccccc1)c1ccccc1	?	?	-1%	-30%	7%	3%
O=C(NC1CC2CCCC(C1)N2)c1ccccc1 (stereo not given)	4	8%	14%	5%	13%	-6%
CC(=O)N(C)C1=Nc2ccc(Cl)cc2C(c2ccccc2)=[N+]([O-])C1	-24	0%	1%	?	12%	-9%
COc1cc(/C=C/[N+](=O)[O-])ccc1OC(=O)c1cccnc1	?	3.3µM*	-3%	2.3µM*	-4%	-34%
CCN(CC)c1ccc(/C=N/c2sc3c(c2C#N)C2CCN3CC2)c(O)c1	-10	18µM*	?	23µM*	?	-6%
CC(C)n1c(/C=C/[C@H](O)C[C@H](O)CC(=O)O)c(-c2ccc(F)cc2)c2ccccc21	93	18µM*	9.2µM*	29µM*	8.2µM*	1.4µM*
